PubChem BioAssay (EPA / NIEHS)
“And” between values parts separate entries of the source, which are not always exact repeats. Equal entries are not always repeated. Records with an inconclusive call do not appear. More than one record can exist for a structure, and the calls need not agree. The source made the active and inactive calls. How the source made its calls: active means hit-call score of the fitted dose curve at least 0.9, where 1 is the maximum; inconclusive means response in the unintended direction; inactive means score below 0.9.

Experiments:
[1] = target: human Beta-secretase (BACE), BACE1 (gene 23621) (UniProt P56817); test: NVS_ENZ_hBACE: NovaScreen (NVS) Enzymatic Assay for human Beta-secretase (BACE) (AID 2283140);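 further: hits are inhibitors that reduce fluorescent substrate signal versus DMSO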
In short: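 Cell-free assay of recombinant Sf9-expressed human BACE with fluorescent substrate, read by fluorescence intensity after 1 h. Primary screen in duplicate at 25 uM; actives then run in concentration series; loss of signal relative to DMSO.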

[2] = target: human Aurora Kinase A - serine/threonine-protein Kinase 6 (AurA), AURKA (gene 6790) (UniProt O14965); test: NVS_ENZ_hAurA: NovaScreen (NVS) Enzymatic Assay for human Aurora Kinase A - serine/threonine-protein Kinase 6 (AurA) (AID 2283142)
In short: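 Cell-free enzymatic assay with human Aurora A, 1 hour after dosing. Fluorescent substrate turnover detected after electrophoretic mobility shift separation of substrate and product. Screened at 25 uM, actives retested in concentration-response up to 50 uM.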

[3] = target: human Elastase, ELANE (gene 1991) (UniProt P08246); test: NVS_ENZ_hElastase: NovaScreen (NVS) Enzymatic Assay for human Elastase (AID 2283153)
In short: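 Cell-free elastase from human neutrophils, 1.5 h after dosing, activity read by absorbance. Primary screen in duplicate at 25 uM; hits (e.g., 30% inhibition) rerun in singleton concentration-response up to 50 uM, fitted versus DMSO.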

[4] = target: human Ephrin type-B Receptor 1 (EphB1), EPHB1 (gene 2047) (UniProt P54762); test: NVS_ENZ_hEphB1: NovaScreen (NVS) Enzymatic Assay for human Ephrin type-B Receptor 1 (EphB1) (AID 2283154)
In short: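 Cell-free kinase assay with recombinant enzyme, fluorescent substrate and electrophoretic mobility-shift separation of substrate and product; read 1 h after dosing. Single-concentration duplicate screen at 25 uM; loss of signal versus DMSO baseline.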

[5] = target: Caspase-3 (Homo sapiens) (UniProt P42574); test: NVS_ENZ_hCASP3: NovaScreen (NVS) Enzymatic Assay for human Caspase 3 (CASP3) (AID 2283139)
In short: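 Recombinant human caspase-3 from E. coli with a fluorogenic substrate, read by fluorescence 1 h after dosing. Primary screen in duplicate at 25 uM. Actives (for example ≥30% inhibition) rerun as concentration-response up to 50 uM.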

[6] = target: human Caspase 8 (CASP8), CASP8 (gene 841) (UniProt Q14790); test: NVS_ENZ_hCASP8: NovaScreen (NVS) Enzymatic Assay for human Caspase 8 (CASP8) (AID 2283146)
In short: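 E. coli-expressed enzyme was used in a cell-free fluorogenic substrate assay read 1 h after dosing. Loss of signal was scored relative to DMSO, and the primary screen was run in duplicate at 25 uM.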

[7] = target: human AKT serine/threonine Kinase 2 (AKT2), AKT2 (gene 208) (UniProt P31751); test: NVS_ENZ_hAKT2: NovaScreen (NVS) Enzymatic Assay for human AKT serine/threonine Kinase 2 (AKT2) (AID 2283141)
In short: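 Cell-free fluorescence/electrophoretic mobility shift readout of recombinant human AKT2 activity, 1 h after chemical dosing. Duplicate primary screen at 25 uM, then singleton concentration-response up to 50 uM; loss of signal versus DMSO baseline.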

[8] = target: human Caspase 2 (CASP2), CASP2 (gene 835) (UniProt P42575); test: NVS_ENZ_hCASP2: NovaScreen (NVS) Enzymatic Assay for human Caspase 2 (CASP2) (AID 2283135)
In short: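 E. coli-expressed enzyme in a cell-free protease assay, fluorescence read 1 h after dosing. Compounds at 25 uM in duplicate, with concentration-response up to 50 uM for hits; loss of signal against DMSO baseline.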

[9] = target: human Acid Phosphatase 1 (ACP1), ACP1 (gene 52) (UniProt P24666); test: NVS_ENZ_hACP1: NovaScreen (NVS) Enzymatic Assay for human Acid Phosphatase 1 (ACP1) (AID 2283136)
In short: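 Recombinant enzyme expressed in Sf9 cells, tested cell-free; activity read by fluorescence with electrophoretic mobility shift separation of substrate and product, 1.5 h after dosing. Primary screen in duplicate at 25 uM, actives then run in concentration series; loss of signal versus DMSO.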

[10] = target: human Caspase 5 (CASP5), CASP5 (gene 838) (UniProt P51878); test: NVS_ENZ_hCASP5: NovaScreen (NVS) Enzymatic Assay for human Caspase 5 (CASP5) (AID 2283137)
In short: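 Recombinant human caspase 5 expressed in E. coli, fluorogenic substrate, fluorescence read 2 h after dosing. Single-point 25 uM duplicate screen, then concentration-response to maximum 50 uM for actives; DMSO baseline.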

[11] = target: human Caspase 4 (CASP4), CASP4 (gene 837) (UniProt P49662); test: NVS_ENZ_hCASP4: NovaScreen (NVS) Enzymatic Assay for human Caspase 4 (CASP4) (AID 2283143)
In short: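 The cell-free assay used E. coli-expressed enzyme with a fluorogenic substrate, read 2 h after dosing. Signal loss was scored versus DMSO. Screening was in duplicate at 25 uM, then singleton concentration-response up to 50 uM.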

[12] = target: human Casein Kinase 2- alpha 2 beta 2 (CK2a2b2), CSNK2A1 (gene 1457) (UniProt P68400); test: NVS_ENZ_hCK2a2b2: NovaScreen (NVS) Enzymatic Assay for human Casein Kinase 2- alpha 2 beta 2 (CK2a2b2) (AID 2283147)
In short: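 Cell-free recombinant CK2 α2β2 holoenzyme with a fluorescent peptide substrate; product separated by electrophoretic mobility shift and read 1 h after dosing. Single-point screen at 25 uM in duplicate; actives were followed with concentration-response up to 50 uM versus DMSO.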

[13] = target: human Colony Stimulating Factor 1 Receptor (CSF1R), CSF1R (gene 1436) (UniProt P07333); test: NVS_ENZ_hCSF1R: NovaScreen (NVS) Enzymatic Assay for human Colony Stimulating Factor 1 Receptor (CSF1R) (AID 2283150)
In short: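 Cell-free recombinant human CSF1R kinase with fluorescent substrate, product separated by electrophoretic mobility shift; read 1 h after dosing. Primary screen at 25 uM in duplicate, actives then in concentration-response up to 50 uM, relative to DMSO.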

[14] = target: human Dual Specificity Protein Phosphatase 3 (DUSP3), DUSP3 (gene 1845) (UniProt P51452); test: NVS_ENZ_hDUSP3: NovaScreen (NVS) Enzymatic Assay for human Dual Specificity Protein Phosphatase 3 (DUSP3) (AID 2283152);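 further: phosphatase activity of recombinant human DUSP3 on a fluorogenic substrate without cells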
In short: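 Cell-free assay with recombinant human DUSP3 and fluorogenic substrate, read by fluorescence intensity. Primary screen ran duplicate at 25 uM; actives followed up in concentration series; loss of signal versus DMSO scored.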

[15] = target: human Ephrin type-A Receptor 2 (EphA2), EPHA2 (gene 1969) (UniProt P29317); test: NVS_ENZ_hEphA2: NovaScreen (NVS) Enzymatic Assay for human Ephrin type-A Receptor 2 (EphA2) (AID 2283155)
In short: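 Cell-free recombinant EphA2 kinase with specific substrate, 1 h, fluorescence with electrophoretic mobility-shift separation of substrate and product. Primary screen at 25 uM in duplicate; hits retested in singleton concentration-response up to 50 uM, referenced to DMSO.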

[16] = target: human Esterase Plasma (ES), BCHE (gene 590) (UniProt P06276); test: NVS_ENZ_hES: NovaScreen (NVS) Enzymatic Assay for human Esterase Plasma (ES) (AID 2283157)
In short: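 Esterase from human plasma, cell-free, colorimetric absorbance read 0.25 h after dosing. Screened at 25 uM in duplicate, with threshold-passing chemicals run in concentration-response up to 50 uM; loss of signal fitted versus DMSO.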

[17] = target: human AKT serine/threonine Kinase 1 (AKT1), AKT1 (gene 207) (UniProt P31749); test: NVS_ENZ_hAKT1: NovaScreen (NVS) Enzymatic Assay for human AKT serine/threonine Kinase 1 (AKT1) (AID 2283138)
In short: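 Recombinant human AKT1 with a specific substrate, product separated by electrophoretic mobility shift, read after 1 h. Compounds at 25 uM in duplicate, then concentration-response up to 50 uM for hits; inhibition relative to DMSO.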

[18] = target: human Casein Kinase 1-delta (CK1D), CSNK1D (gene 1453) (UniProt P48730); test: NVS_ENZ_hCK1D: NovaScreen (NVS) Enzymatic Assay for human Casein Kinase 1-delta (CK1D) (AID 2283148)
In short: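 Recombinant human CK1-delta, cell-free; fluorescent substrate with electrophoretic mobility-shift separation of product, read 1 h after dosing. Single 25 uM duplicate screen, then concentration-response up to 50 uM; loss of signal vs DMSO.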

[19] = target: human Ephrin type-B Receptor 2 (EphB2), EPHB2 (gene 2048) (UniProt P29323); test: NVS_ENZ_hEphB2: NovaScreen (NVS) Enzymatic Assay for human Ephrin type-B Receptor 2 (EphB2) (AID 2283156)
In short: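 Recombinant kinase with fluorescent substrate, product separated by electrophoretic mobility shift, read 1 h after dosing. Duplicate 25 uM screen, then singleton concentration-response to 50 uM max; loss of signal versus DMSO.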

Sequence of human AKT serine/threonine Kinase 1 (AKT1), AKT1 (gene 207) (P31749 whole entry, looked up): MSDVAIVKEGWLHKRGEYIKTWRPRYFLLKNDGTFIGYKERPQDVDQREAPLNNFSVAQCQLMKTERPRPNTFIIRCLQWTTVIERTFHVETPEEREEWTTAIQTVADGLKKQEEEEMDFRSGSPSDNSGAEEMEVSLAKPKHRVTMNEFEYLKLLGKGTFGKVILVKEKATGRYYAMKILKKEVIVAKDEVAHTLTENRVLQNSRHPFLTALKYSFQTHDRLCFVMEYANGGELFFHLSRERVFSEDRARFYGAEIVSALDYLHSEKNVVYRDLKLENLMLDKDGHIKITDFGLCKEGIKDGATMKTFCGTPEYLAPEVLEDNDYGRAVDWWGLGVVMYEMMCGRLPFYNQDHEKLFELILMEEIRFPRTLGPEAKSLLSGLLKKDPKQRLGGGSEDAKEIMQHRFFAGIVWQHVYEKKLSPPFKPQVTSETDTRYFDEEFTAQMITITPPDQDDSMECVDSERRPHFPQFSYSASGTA
Sequence of human Caspase 2 (CASP2), CASP2 (gene 835) (P42575 whole entry, looked up): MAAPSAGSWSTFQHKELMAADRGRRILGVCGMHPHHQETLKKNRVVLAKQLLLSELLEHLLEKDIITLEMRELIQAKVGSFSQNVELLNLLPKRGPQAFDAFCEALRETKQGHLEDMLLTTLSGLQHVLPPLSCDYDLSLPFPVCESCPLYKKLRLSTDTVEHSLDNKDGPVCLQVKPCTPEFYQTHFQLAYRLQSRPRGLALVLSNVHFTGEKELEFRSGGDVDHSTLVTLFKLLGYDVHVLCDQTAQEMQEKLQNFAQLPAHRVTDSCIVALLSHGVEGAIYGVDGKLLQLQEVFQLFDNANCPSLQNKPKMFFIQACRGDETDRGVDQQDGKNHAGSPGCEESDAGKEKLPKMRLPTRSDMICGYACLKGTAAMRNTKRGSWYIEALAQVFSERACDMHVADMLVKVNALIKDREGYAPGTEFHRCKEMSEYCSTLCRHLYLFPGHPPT
Sequence of human Caspase 8 (CASP8), CASP8 (gene 841) (Q14790 whole entry, looked up): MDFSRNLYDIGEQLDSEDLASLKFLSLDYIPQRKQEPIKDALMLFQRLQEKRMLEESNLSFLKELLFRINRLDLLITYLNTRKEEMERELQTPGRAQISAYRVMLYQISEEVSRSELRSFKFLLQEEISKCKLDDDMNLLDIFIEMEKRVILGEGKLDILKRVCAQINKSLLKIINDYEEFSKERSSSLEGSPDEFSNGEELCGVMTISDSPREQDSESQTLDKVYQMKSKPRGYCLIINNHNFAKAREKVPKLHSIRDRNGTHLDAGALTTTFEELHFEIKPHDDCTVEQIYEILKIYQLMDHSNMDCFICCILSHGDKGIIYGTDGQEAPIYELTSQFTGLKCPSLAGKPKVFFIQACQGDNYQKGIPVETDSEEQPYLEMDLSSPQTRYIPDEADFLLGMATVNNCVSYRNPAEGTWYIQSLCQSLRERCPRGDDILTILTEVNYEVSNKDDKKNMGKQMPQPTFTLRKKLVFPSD
Sequence of human Casein Kinase 2- alpha 2 beta 2 (CK2a2b2), CSNK2A1 (gene 1457) (P68400 whole entry, looked up): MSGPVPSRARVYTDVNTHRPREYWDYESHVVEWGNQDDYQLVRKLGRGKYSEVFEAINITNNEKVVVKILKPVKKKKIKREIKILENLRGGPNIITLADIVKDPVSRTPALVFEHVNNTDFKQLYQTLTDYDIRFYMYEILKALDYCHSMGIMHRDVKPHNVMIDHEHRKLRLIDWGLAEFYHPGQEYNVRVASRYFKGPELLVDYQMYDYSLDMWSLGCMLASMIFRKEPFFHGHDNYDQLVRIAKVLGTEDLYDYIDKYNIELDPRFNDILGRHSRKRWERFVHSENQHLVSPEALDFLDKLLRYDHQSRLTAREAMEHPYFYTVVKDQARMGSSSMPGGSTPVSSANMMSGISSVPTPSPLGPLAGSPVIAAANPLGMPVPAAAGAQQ
Sequence of Caspase-3 (Homo sapiens) (P42574 whole entry, looked up): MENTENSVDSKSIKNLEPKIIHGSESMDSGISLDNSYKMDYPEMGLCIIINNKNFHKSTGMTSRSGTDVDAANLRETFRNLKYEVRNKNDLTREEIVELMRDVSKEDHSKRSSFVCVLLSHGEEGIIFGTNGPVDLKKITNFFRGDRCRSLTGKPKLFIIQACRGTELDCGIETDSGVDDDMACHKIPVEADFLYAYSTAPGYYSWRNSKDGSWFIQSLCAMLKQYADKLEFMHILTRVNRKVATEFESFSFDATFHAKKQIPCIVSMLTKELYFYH
Sequence of human Aurora Kinase A - serine/threonine-protein Kinase 6 (AurA), AURKA (gene 6790) (O14965 whole entry, looked up): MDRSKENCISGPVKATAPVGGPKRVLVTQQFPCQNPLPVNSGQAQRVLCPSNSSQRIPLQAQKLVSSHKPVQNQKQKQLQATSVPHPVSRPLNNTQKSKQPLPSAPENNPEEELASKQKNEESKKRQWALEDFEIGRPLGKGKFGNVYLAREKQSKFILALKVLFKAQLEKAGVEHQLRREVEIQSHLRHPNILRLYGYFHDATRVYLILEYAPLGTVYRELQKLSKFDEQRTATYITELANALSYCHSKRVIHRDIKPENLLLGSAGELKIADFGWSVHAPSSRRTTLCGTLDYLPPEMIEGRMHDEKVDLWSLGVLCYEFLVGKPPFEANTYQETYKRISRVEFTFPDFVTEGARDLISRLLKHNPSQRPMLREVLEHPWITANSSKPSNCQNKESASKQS
Sequence of human Ephrin type-A Receptor 2 (EphA2), EPHA2 (gene 1969) (P29317 whole entry, looked up): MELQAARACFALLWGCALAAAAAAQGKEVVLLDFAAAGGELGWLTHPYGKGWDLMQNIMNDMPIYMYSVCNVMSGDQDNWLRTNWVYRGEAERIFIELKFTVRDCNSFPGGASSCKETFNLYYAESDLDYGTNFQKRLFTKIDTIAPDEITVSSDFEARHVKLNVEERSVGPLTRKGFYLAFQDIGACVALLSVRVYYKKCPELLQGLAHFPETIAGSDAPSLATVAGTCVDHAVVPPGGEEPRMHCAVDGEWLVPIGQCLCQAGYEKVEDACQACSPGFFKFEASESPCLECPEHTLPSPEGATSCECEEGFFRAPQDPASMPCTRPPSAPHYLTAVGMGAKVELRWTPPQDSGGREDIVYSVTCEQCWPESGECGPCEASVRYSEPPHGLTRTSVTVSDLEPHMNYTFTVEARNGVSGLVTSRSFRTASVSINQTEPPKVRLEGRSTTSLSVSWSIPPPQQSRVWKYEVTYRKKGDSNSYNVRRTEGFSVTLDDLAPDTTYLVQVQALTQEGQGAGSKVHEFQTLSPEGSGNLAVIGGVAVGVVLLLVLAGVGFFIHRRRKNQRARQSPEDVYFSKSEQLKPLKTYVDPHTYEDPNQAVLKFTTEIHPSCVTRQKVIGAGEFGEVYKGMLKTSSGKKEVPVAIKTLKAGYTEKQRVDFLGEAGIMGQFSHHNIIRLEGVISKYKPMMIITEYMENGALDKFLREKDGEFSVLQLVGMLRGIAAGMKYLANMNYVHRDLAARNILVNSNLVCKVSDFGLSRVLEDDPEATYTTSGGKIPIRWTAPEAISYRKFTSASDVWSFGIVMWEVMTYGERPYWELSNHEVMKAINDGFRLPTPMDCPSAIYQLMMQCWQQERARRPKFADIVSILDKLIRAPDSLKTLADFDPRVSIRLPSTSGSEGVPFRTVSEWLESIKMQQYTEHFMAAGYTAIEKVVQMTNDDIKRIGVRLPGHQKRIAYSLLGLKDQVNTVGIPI
Sequence of human AKT serine/threonine Kinase 2 (AKT2), AKT2 (gene 208) (P31751 whole entry, looked up): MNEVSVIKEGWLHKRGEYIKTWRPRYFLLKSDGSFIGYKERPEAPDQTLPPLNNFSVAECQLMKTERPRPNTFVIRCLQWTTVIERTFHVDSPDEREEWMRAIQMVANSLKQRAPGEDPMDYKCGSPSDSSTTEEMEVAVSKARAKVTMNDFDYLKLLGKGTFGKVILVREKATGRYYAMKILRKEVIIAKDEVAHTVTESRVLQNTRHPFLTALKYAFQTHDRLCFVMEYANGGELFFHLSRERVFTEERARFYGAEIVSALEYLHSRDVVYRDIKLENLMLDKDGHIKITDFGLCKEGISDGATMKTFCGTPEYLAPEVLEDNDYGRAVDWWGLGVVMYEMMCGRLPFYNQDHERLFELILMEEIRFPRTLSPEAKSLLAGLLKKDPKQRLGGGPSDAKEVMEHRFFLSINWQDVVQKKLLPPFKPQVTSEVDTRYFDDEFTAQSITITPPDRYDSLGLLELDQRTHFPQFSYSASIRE
Sequence of human Caspase 5 (CASP5), CASP5 (gene 838) (P51878 whole entry, looked up): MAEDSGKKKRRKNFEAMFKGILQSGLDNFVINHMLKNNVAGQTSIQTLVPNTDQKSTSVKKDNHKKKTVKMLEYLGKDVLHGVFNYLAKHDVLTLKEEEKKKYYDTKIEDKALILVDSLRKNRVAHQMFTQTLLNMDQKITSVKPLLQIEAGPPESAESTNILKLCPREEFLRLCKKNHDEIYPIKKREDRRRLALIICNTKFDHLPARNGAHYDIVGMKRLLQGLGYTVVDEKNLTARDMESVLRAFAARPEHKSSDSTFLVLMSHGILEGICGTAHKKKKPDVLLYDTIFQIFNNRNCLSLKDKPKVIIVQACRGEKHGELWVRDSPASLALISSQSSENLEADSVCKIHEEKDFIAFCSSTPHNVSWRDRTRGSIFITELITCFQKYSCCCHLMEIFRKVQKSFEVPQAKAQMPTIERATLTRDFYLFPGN
Sequence of human Dual Specificity Protein Phosphatase 3 (DUSP3), DUSP3 (gene 1845) (P51452 whole entry, looked up): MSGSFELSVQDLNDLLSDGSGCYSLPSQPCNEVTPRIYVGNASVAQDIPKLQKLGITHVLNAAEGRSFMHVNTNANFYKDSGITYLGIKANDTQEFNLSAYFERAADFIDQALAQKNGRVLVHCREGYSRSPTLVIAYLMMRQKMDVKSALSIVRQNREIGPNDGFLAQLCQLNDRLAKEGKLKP
Sequence of human Caspase 4 (CASP4), CASP4 (gene 837) (P49662 whole entry, looked up): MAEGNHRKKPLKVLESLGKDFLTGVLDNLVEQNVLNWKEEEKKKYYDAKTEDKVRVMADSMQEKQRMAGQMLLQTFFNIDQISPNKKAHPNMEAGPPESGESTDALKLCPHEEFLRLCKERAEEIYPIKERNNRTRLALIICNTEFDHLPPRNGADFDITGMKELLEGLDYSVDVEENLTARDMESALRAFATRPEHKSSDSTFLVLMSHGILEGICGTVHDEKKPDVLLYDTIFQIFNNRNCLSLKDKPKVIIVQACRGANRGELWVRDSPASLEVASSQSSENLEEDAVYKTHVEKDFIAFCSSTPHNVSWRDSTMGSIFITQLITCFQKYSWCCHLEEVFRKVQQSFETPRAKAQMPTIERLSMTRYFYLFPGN

CC(C)[C@H](C(=O)O[C@H](C#N)c1cccc(Oc2ccccc2)c1)c1ccc(Cl)cc1
AC50 [1]: 1.19 µM (active) | outcome [2]: inactive | outcome [3]: inactive

CCCCSP(=O)(SCCCC)SCCCC
outcome [1]: inactive | outcome [4]: inactive

CC(C)=CC1C(C(=O)OCN2C(=O)C3=C(CCCC3)C2=O)C1(C)C (stereo not given)
AC50 [5]: 18.1 µM (active) | AC50 [1]: 25 µM (active) | AC50 [6]: 25 µM (active)

CSc1nc(NC(C)C)nc(NC(C)C)n1
outcome [7]: inactive

CCOP(=S)(OCC)SCCSCC
outcome [5]: inactive

COc1ccc(C(=CC(=O)N2CCOCC2)c2ccc(Cl)cc2)cc1OC
outcome [5]: inactive | outcome [6]: inactive

COP(=O)(NC(C)=O)SC (stereo not given)
outcome [5]: inactive

CN(C)[C@@H]1C(=O)C(C(N)=O)=C(O)[C@@]2(O)C(=O)C3=C(O)c4c(O)cccc4[C@@](C)(O)[C@H]3[C@H](O)[C@@H]12
AC50 [8]: 10.8 µM (active) | AC50 [9]: 23.1 µM (active) | AC50 [10]: 5.15 µM (active) and 683 nM (active) | AC50 [1]: 12.6 µM (active) and 7.9 µM (active) | AC50 [2]: 29.4 µM (active) | AC50 [11]: 11.9 µM (active) | AC50 [6]: 15.8 µM (active) | outcome [6]: inactive | AC50 [12]: 23.1 µM (active) | AC50 [13]: 12.5 µM (active) | AC50 [14]: 2.62 µM (active) | AC50 [15]: 7.61 µM (active) | outcome [15]: inactive | outcome [16]: inactive

Cc1ccn2nc(S(=O)(=O)Nc3c(F)cccc3F)nc2n1
outcome [10]: inactive

CSc1nnc(C(C)(C)C)c(=O)n1N
outcome [7]: inactive

CON=C(C(=O)OC)c1ccccc1CON=C(C)c1cccc(C(F)(F)F)c1
outcome [1]: inactive

CCCCOC(=O)c1ccccc1C(=O)O
outcome [17]: inactive | outcome [1]: inactive | outcome [16]: inactive

O=C(O)c1cc(Oc2ccc(C(F)(F)F)cc2Cl)ccc1[N+](=O)[O-]
outcome [7]: inactive | outcome [6]: inactive | outcome [12]: inactive | outcome [15]: inactive

CC(COc1ccc(Oc2ccccc2)cc1)Oc1ccccn1 (stereo not given)
AC50 [1]: 37.2 µM (active) | outcome [4]: inactive

Nc1c(Cl)cc([N+](=O)[O-])cc1Cl
outcome [17]: inactive | outcome [7]: inactive

CCC(=O)Nc1ccc(Cl)c(Cl)c1
outcome [11]: inactive | AC50 [12]: 1.66 µM (active) | AC50 [18]: 23.6 µM (active)

O=c1ccc(=O)[nH][nH]1
outcome [8]: inactive

CC[C@H](C)[C@H]1O[C@]2(C=C[C@@H]1C)C[C@@H]1C[C@@H](C/C=C(\C)[C@@H](O[C@H]3C[C@H](OC)[C@@H](O[C@H]4C[C@H](OC)[C@@H](NC)[C@H](C)O4)[C@H](C)O3)[C@@H](C)/C=C/C=C3\CO[C@@H]4[C@H](O)C(C)=C[C@@H](C(=O)O1)[C@]34O)O2
outcome [10]: inactive | outcome [5]: inactive | AC50 [1]: 9.68 µM (active) | outcome [14]: inactive

CCOP(=O)(SC(C)CC)N1CCSC1=O (stereo not given)
outcome [17]: inactive

C#CCC1=C(C)C(OC(=O)C2C(C=C(C)C)C2(C)C)CC1=O (stereo not given)
outcome [1]: inactive | outcome [14]: inactive

CCC(CC)Nc1c([N+](=O)[O-])cc(C)c(C)c1[N+](=O)[O-]
outcome [1]: inactive

S=C1NCCN1
outcome [8]: inactive | outcome [9]: inactive | outcome [10]: inactive | outcome [17]: inactive | outcome [1]: inactive | outcome [2]: inactive | outcome [11]: inactive | outcome [6]: inactive | outcome [14]: inactive | outcome [3]: inactive

Cc1nn(-c2cc(NS(C)(=O)=O)c(Cl)cc2Cl)c(=O)n1C(F)F
outcome [6]: inactive

Nc1nc(N)nc(NC2CC2)n1
outcome [6]: inactive | AC50 [18]: 16.3 µM (active)

CCOP(=S)(Oc1cnc(C(C)(C)C)nc1)OC(C)C (stereo not given)
outcome [12]: inactive

CC(Oc1cccc(Cl)c1)C(=O)O (stereo not given)
AC50 [12]: 15 µM (active)

CCCOc1nn(C(=O)NS(=O)(=O)c2ccccc2C(=O)OC)c(=O)n1C
outcome [13]: inactive

CNc1cnn(-c2cccc(C(F)(F)F)c2)c(=O)c1Cl
outcome [19]: inactive
